# Test results as given in PubChem BioAssay (EPA / NIEHS).
# “And” between values parts separate entries of the source, which are not always exact repeats. Equal values may be shown once. A structure can be active in one record and inactive in another. The source made the active and inactive calls. The calls were made as follows: active = hit-call score of the fitted dose curve at least 0.9, where 1 is the maximum; inactive = score below 0.9.
# Experiment: ATG_E_Box_CIS: Attagene CIS-FACTORIAL HepG2 Assay for human Enhancer Box (E-box) (AID 2282936)
# Conditions: HepG2 E-box cis-reporter transcription, actives raise or lower the signal
# Method: ATG_CIS is a cell-based, multiplexed-readout assay that uses HepG2, a human liver cell line, with measurements taken at 24 hours after chemical dosing in a 24-well plate.ATG_E_Box_CIS is one of 52 assay component(s) measured or calculated from the ATG_CIS assay. It is designed to make measurements of mRNA induction, a form of inducible reporter, as detected with fluorescence intensity signals by Reverse transcription polymerase chain reaction (RT-PCR) and Capillary electrophoresis technology.Data from the assay component ATG_E_Box_CIS was analyzed into 1 assay endpoint. This assay endpoint, ATG_E_Box_CIS, was analyzed with bidirectional fitting relative to DMSO as the negative control and baseline of activity. Using a type of inducible reporter, measures of mRNA for gain or loss-of-signal activity can be used to understand the reporter gene at the transcription factor-level as they relate to the gene USF1. Furthermore, this assay endpoint can be referred to as a primary readout, because this assay has produced multiple assay endpoints where this one serves a reporter gene function. To generalize the intended target to other relatable targets, this assay endpoint is annotated to the dna binding intended target family, where the subfamily is basic helix-loop-helix protein.
# Human liver HepG2 cells are transiently transfected with multiple reporter transcription units (MRTUs) in 6-well plates using FuGene 6 reagent (Roche; 3 ml FuGene/1 mg DNA). The MRTU constructs are regulated by a cis-regulating element (promoter). […] A major difference between the CIS and TRANS system is that in CIS activities of endogenous TFs are measured, whereas the TRANS assay evaluates changes in activities of exogenous, chimeric NR-Gal4 proteins. […] At the end of 24 hour incubation, total RNA was isolated using TriZol reagent (Invitrogen). The isolated RNA is then reverse-transcribed using oligo(dT) primer and Mo-MLV reverse transcriptase (Invitrogen) with DNAse I (Ambion) treatment for 30 min. The one-tenth of the produced cDNA was amplified by PCR using Taq DNA polymerase (Invitrogen) and two reporter sequence-specific primers. The PCR products were fluorescently labeled by primer extension with 6-arboxyfluorescein (6-FAM) 5'-labeled reporter sequence-specific primer (2 min at 95 C, 20 s at 68 C and 10 min at 72 C) and these products were digested with 5U of HpaI (New England Biolabs) for 2h at 37 C. The fragments were purified using Qiaquick PCR columns (Qiagen), analyzed on an ABI 3130xL genetic analyzer (Applied Biosystems) with peak positions identified by using a set of X-rhodamine (ROX)-labeled MapMarker1000 molecular weight standards (BioVentures). The raw capillary electrophoresis data was processed using Attagraph software (Attagene).
SMILES,outcome,AC50
CCO[Si](CCC#N)(OCC)OCC,inactive,–
CCOc1ccc(NC(C)=O)cc1,inactive,–
CCCCCCCCCCCCCCCCCC(=O)OCCCCCCCCCCCCCC(C)C,inactive,–
CCC(CC)CO,inactive,–
NCCN1CCNCC1,inactive,–
CCCCCCCC(=O)N(C)C,inactive,–
CCCCCCCCCCCCN1CCOCC1,inactive,–
c1ccc2scnc2c1,inactive,–
COC(=O)C(C)Oc1ccc(Oc2ncc(C(F)(F)F)cc2Cl)cc1 (stereo not given),–,180 µM (active)
O=C1OC2(c3ccc(O)cc3Oc3cc(O)ccc32)c2ccccc21,inactive,–
CCCCC1CCCCC(=O)O1 (stereo not given),inactive,–
CCCCC(CC)COCCO (stereo not given),inactive,–
CCCCOCCOCCO,inactive,–
CCOCC(C)O (stereo not given),inactive,–
CCOC(=O)COC(=O)c1ccccc1C(=O)OCC,inactive,–
CC(CCO)CC(C)(C)C (stereo not given),inactive,–
O=Cc1ccccc1O,inactive,–
O=C(O)c1ccc(C(=O)O)c(C(=O)O)c1,inactive,–
CCCCCCCCCO,inactive,–
O=C1OCc2ccccc21,inactive,–

SMILES,outcome,AC50
CCCCCCOC(C)=O,inactive,–
O=C(c1ccc(OCCN2CCCCC2)cc1)c1c(-c2ccc(O)cc2)sc2cc(O)ccc12,inactive,11.1 µM (active) and 7.95 µM (active)
CCOC(=O)C(=O)OCC,inactive,–
CCCCCCCCCC(=O)OCC,inactive,–
C=C(C)CCCC(C)CCO (stereo not given),inactive,–
C[C@H](CCC(=O)O)[C@H]1CC[C@H]2[C@@H]3CC[C@@H]4C[C@H](O)CC[C@]4(C)[C@H]3CC[C@]12C,–,64.2 µM (active)
CC(=O)c1cccnc1,inactive,–
CC(C)=CCCC(C)=CC(=O)O,inactive,–
C[C@]12CC[C@@H]3c4ccc(O)cc4CC[C@H]3[C@@H]1CC[C@@H]2O,inactive,–
CC(C)(C)C1CCC(O)CC1 (stereo not given),inactive,–
COc1ccc2[nH]cc(CCNC(C)=O)c2c1,inactive,–
O=C1CCC(=O)N1,inactive,–
CCC(C)(C)C1CCC(OC)CC1 (stereo not given),inactive,–
CCCCCCCCCCOC(=O)c1ccccc1C(=O)OCCCCCCCC,inactive,–
CC(C)(C)c1cc(CCC(=O)OCCSCCOC(=O)CCc2cc(C(C)(C)C)c(O)c(C(C)(C)C)c2)cc(C(C)(C)C)c1O,inactive,–
CC(C)(C)c1cccc(O)c1,inactive,–
CCCCCCOc1ccc(O)cc1,inactive,–
C=C(C)C(=O)OCCC[Si](OC)(OC)OC,inactive,–
CC(=O)CCC(=O)O,inactive,–
